Assay results published in the supplement of paper PMC10849652.
Targets with a hit are over-represented here; the source holds about 7,900 in all. About 0.6% of all pairs of compound and target were hits. A number with no mark means an inactive call.

compound: CC1=C2C(=CC=C1)N=C(N(C2=O)C3=CC=CC=C3C)CN4C=NC5=C(N=CN=C54)N; experiment: log2 fold change, soluble protein after heating vs DMSO (PISA); higher = thermal stabilisation; K562 cells, 10 uM, 30 min; active = over 0.2 and 3.5 SD of the protein, either way, in both replicates (recomputed)
How it was run: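 Thermal stability values are relative to control samples and come from duplicates. They are expressed as log2 fold changes. For measurement, K562 cells (2×10^6 cells/mL) received 10 μM compound for 30 min, and aliquots were heated for 3 min over 48°C-58°C, pooled, and extracted at 4°C in PBS with 0.5% NP-40. Soluble protein, the supernatant after 21,000xg for 90 min, was quantified by TMTpro 16plex LC-MS/MS with equalised channel sums.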

Sequence of UniProt P49189 (P49189 whole entry, looked up): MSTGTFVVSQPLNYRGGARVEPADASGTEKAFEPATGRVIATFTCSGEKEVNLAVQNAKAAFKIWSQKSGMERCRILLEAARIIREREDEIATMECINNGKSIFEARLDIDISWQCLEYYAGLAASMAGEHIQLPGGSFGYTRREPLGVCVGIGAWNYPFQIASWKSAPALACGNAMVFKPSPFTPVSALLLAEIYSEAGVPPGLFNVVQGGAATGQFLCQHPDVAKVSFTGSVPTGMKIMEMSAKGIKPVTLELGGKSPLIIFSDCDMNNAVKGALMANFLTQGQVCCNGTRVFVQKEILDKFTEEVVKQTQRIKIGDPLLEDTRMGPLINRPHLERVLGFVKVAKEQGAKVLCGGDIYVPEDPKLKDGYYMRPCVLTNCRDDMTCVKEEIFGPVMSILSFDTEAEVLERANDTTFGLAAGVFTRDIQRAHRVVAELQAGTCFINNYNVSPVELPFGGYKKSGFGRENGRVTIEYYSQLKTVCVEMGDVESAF
Sequence of UniProt Q9H7F0 (Q9H7F0 whole entry, looked up): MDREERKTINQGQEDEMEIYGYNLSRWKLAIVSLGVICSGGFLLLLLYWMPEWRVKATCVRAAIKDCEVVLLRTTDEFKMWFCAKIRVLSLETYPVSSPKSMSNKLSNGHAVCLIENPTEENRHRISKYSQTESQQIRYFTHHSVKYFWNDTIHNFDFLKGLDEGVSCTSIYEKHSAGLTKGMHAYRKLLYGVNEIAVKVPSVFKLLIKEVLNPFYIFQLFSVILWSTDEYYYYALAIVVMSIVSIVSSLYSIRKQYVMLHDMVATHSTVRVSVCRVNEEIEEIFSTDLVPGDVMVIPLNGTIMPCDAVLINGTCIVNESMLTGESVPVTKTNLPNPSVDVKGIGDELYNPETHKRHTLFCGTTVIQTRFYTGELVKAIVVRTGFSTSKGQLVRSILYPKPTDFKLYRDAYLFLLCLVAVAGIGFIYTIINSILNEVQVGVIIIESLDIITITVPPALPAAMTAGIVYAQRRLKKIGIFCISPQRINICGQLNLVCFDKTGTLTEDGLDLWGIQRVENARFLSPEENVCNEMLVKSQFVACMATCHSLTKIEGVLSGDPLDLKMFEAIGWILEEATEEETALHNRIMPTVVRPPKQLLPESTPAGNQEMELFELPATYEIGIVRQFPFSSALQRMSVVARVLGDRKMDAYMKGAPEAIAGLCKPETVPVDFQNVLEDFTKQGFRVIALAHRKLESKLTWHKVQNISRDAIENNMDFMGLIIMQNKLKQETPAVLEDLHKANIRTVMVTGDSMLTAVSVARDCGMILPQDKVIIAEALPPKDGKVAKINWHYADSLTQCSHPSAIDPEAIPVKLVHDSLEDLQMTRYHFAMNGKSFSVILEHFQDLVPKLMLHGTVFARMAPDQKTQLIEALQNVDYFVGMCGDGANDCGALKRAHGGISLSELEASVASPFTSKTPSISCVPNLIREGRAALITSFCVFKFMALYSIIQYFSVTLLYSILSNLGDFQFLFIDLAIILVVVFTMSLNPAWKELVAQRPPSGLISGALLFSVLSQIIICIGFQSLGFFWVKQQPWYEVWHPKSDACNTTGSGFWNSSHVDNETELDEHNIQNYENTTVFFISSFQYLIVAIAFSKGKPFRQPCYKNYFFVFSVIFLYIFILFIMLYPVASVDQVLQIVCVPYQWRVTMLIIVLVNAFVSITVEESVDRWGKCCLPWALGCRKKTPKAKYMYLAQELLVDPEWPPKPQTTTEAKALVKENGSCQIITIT
Sequence of UniProt P35612 (P35612 whole entry, looked up): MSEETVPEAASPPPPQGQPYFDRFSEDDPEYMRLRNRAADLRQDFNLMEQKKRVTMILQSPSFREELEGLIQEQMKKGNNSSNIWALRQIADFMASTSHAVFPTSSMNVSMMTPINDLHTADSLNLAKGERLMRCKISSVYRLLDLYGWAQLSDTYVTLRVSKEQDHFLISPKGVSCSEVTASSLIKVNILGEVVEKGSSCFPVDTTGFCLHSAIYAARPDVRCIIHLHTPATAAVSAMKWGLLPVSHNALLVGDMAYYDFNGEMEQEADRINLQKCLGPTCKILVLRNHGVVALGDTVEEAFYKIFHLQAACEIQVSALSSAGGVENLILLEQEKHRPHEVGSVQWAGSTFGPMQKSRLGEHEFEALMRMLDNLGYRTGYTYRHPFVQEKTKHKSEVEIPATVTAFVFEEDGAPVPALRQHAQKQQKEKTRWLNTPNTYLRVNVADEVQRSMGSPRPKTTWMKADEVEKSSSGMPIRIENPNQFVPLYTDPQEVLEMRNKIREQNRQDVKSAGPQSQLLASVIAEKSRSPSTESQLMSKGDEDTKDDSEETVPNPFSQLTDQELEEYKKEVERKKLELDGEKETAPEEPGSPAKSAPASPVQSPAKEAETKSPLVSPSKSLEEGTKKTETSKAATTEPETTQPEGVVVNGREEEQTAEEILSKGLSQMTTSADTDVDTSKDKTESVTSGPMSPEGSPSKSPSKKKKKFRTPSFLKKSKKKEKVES
Sequence of UniProt Q15057 (Q15057 whole entry, looked up): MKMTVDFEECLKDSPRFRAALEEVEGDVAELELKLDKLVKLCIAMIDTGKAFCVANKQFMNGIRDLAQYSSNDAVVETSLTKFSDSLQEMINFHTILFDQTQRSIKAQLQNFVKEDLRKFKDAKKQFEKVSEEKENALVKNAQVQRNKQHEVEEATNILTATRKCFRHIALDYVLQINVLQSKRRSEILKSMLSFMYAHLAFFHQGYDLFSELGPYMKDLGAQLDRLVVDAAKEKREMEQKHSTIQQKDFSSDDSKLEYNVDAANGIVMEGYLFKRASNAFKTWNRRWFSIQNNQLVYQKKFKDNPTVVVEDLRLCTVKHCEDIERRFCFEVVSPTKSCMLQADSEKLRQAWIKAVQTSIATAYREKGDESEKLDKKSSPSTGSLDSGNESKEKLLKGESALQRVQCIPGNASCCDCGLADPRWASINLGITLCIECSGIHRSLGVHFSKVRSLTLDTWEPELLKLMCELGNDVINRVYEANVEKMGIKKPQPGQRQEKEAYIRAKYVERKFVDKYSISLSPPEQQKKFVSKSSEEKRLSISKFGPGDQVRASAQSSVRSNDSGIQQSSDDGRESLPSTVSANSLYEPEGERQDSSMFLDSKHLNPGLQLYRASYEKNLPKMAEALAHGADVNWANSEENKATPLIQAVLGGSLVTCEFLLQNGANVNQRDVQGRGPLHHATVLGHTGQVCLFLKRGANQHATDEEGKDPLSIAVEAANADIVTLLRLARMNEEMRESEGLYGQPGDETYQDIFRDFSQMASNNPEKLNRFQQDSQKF
Sequence of UniProt Q86WA6 (Q86WA6 whole entry, looked up): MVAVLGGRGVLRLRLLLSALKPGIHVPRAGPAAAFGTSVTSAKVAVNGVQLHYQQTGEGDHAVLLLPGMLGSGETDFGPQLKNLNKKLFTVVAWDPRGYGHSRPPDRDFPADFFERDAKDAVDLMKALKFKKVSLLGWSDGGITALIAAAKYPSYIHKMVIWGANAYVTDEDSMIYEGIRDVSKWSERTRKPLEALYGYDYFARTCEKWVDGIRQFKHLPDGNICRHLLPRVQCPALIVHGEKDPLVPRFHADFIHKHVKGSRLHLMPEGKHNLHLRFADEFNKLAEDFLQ
Sequence of UniProt Q9NUQ2 (Q9NUQ2 whole entry, looked up): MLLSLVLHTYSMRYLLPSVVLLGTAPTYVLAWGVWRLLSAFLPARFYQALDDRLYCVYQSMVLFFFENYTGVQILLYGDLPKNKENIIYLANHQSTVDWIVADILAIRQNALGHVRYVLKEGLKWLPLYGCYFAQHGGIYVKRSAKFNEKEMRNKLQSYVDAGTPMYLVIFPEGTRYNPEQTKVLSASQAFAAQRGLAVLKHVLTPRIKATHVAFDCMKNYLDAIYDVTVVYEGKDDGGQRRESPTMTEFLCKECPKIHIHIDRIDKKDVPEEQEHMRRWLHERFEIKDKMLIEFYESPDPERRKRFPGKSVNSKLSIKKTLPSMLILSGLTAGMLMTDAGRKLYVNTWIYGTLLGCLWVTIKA
Sequence of UniProt Q15059 (Q15059 whole entry, looked up): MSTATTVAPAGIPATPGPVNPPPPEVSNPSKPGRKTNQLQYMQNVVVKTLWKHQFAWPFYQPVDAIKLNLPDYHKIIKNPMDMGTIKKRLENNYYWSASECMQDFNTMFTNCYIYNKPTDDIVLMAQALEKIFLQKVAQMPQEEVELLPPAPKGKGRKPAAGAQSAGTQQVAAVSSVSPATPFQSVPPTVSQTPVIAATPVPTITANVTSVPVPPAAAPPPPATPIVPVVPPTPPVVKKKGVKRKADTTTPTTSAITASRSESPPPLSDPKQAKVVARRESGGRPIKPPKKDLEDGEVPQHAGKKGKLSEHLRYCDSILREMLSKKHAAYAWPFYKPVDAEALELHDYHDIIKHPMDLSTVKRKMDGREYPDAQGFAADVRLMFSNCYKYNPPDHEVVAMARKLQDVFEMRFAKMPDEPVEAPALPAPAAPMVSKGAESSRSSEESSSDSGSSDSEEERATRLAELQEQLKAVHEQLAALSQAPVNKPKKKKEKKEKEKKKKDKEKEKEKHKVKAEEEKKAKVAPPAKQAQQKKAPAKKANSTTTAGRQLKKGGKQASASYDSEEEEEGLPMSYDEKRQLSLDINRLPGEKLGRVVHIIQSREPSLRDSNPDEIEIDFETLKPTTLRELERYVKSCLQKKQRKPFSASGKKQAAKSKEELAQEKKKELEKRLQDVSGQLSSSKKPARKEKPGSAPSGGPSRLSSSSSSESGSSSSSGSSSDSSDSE
Sequence of UniProt O14965 (O14965 whole entry, looked up): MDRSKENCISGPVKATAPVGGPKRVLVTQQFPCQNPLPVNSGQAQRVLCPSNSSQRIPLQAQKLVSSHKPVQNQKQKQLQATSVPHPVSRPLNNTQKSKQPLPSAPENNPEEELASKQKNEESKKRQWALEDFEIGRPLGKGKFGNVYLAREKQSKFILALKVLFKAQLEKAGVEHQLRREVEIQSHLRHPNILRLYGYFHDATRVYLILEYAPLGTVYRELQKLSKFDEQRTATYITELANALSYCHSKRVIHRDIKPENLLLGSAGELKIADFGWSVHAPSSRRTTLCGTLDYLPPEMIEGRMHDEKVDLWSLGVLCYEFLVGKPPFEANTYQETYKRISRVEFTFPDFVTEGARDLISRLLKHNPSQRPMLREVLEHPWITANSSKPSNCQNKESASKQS

**Q.** How did the log2 fold change turn out when ACAD9 (UniProt Q9H845) was run?
**A.** 0.031

**Q.** Which log2 fold change does the source give for ATRN (UniProt O75882) here?
**A.** 0.027

**Q.** With AKAP8L (UniProt Q9ULX6) as the target, how does the log2 fold change read?
**A.** 0.054

**Q.** For BPHL (UniProt Q86WA6), which log2 fold change is on record?
**A.** 0.075

**Q.** Which log2 fold change does the source give for ATP1B3 (UniProt P54709) here?
**A.** 0.001

**Q.** How did the log2 fold change turn out when BRD3 (UniProt Q15059) was run?
**A.** 0

**Q.** For ADK (UniProt P55263), which log2 fold change is on record?
**A.** 0.154

**Q.** How did the log2 fold change turn out when ATP13A2 (UniProt Q9NQ11) was run?
**A.** 0.007

**Q.** How did the log2 fold change turn out when ANXA5 (UniProt P08758) was run?
**A.** 0.024

**Q.** How did the log2 fold change turn out when APOH (UniProt P02749) was run?
**A.** 0.073

**Q.** With APOB (UniProt P04114) as the target, how does the log2 fold change read?
**A.** 0.055

**Q.** Which log2 fold change does the source give for ARPP19 (UniProt P56211) here?
**A.** -0.076

**Q.** With ATP13A3 (UniProt Q9H7F0) as the target, how does the log2 fold change read?
**A.** 0.016

**Q.** For ALG14 (UniProt Q96F25), which log2 fold change is on record?
**A.** 0.241

**Q.** With ADPRHL2 (UniProt Q9NX46) as the target, how does the log2 fold change read?
**A.** 0.034

**Q.** How did the log2 fold change turn out when ADD2 (UniProt P35612) was run?
**A.** 0.014

**Q.** ALDH9A1 isoform 3 (UniProt P49189) was tested. Which log2 fold change did it give?
**A.** 0.019

**Q.** Which log2 fold change does the source give for BAIAP2 (UniProt Q9UQB8) here?
**A.** 0.072

**Q.** ACSL1 (UniProt P33121) was tested. Which log2 fold change did it give?
**A.** 0.064

**Q.** With ABHD16A (UniProt O95870) as the target, how does the log2 fold change read?
**A.** 0.026

**Q.** ALDH9A1 (UniProt P49189) was tested. Which log2 fold change did it give?
**A.** 0.03

**Q.** How did the log2 fold change turn out when BTAF1 (UniProt O14981) was run?
**A.** 0.124

**Q.** How did the log2 fold change turn out when AUP1 (UniProt Q9Y679) was run?
**A.** 0.028

**Q.** With BRD4 (UniProt O60885) as the target, how does the log2 fold change read?
**A.** 0.141

**Q.** With ADD3 (UniProt Q9UEY8) as the target, how does the log2 fold change read?
**A.** 0.023

**Q.** Which log2 fold change does the source give for BOP1 (UniProt Q14137) here?
**A.** 0.01

**Q.** Which log2 fold change does the source give for ASH2L (UniProt Q9UBL3) here?
**A.** 0.081

**Q.** With BCAP29 isoform 2 (UniProt Q9UHQ4) as the target, how does the log2 fold change read?
**A.** 0.035

**Q.** Which log2 fold change does the source give for AARS2 (UniProt Q5JTZ9) here?
**A.** 0.044

**Q.** With BUB1B isoform 3 (UniProt O60566) as the target, how does the log2 fold change read?
**A.** 0.1

**Q.** For AURKA (UniProt O14965), which log2 fold change is on record?
**A.** 0.018

**Q.** With ARAF (UniProt P10398) as the target, how does the log2 fold change read?
**A.** 0.178

**Q.** Which log2 fold change does the source give for AGPAT5 (UniProt Q9NUQ2) here?
**A.** 0.007

**Q.** For ACAP2 (UniProt Q15057), which log2 fold change is on record?
**A.** 0.132

**Q.** AGPAT1 (UniProt Q99943) was tested. Which log2 fold change did it give?
**A.** 0.103

**Q.** For ARFGEF1 (UniProt Q9Y6D6), which log2 fold change is on record?
**A.** 0.014
